In PubChem BioAssay (NCATS):
Results filed as inconclusive are left out. Where a call stands in place of a potency, no number is given. Activity calls are given as the source filed them. The call rests on the fitted dose curve; in most records, active means well fitted curve in the direction sought with a large enough effect; inconclusive means small, poorly fitted or top-dose-only effect, or another doubt; inactive means no such curve, though single readings can be large; an effect the other way counts as inactive or inconclusive.
Potency means the concentration at half of the fitted maximal effect.

Assay: Quantitative High-Throughput drug screen in 47 multiple myeloma cell lines against the NCATS MIPE library collection: Delta47_JCRB cell viability assay (AID 1918925; further: nearly all actives have a fitted effect of over 45% in size)
Conditions: Delta47 myeloma viability, CellTiter-Glo ATP, 48 h; series mostly up to 45.8 µM
Outline: (§1)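 CellTiter-Glo luminescence (ATP) after 48 h compound exposure, 37C/5% CO2; 500 cells/well; MIPE 4.0 approved/investigational drugs pinned in; DMSO = 100%, media only = 0% viability.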
In the case of `C[C@](O)(CS(=O)(=O)c1ccc(F)cc1)C(=O)Nc1ccc(C#N)c(C(F)(F)F)c1`, the Potency is reported as 0.372 µM (active). With `O=P1(N(CCCl)CCCl)NCCCO1` (stereo not given) the Potency was 14.8 µM (active). For `COc1cc(OC)c(OC)cc1C=O`, the Potency was “inactive”. In the case of `C[C@]12CC[C@@H]3c4ccc(OC(=O)N(CCCl)CCCl)cc4CC[C@H]3[C@@H]1CC[C@@H]2OP(=O)(O)O`, the Potency is reported as “inactive”. With `CN1C(=O)COc2c(C(=O)NC3CN4CCC3CC4)cc(Cl)cc21` (stereo not given) the Potency was “inactive”. In the case of `CC(C)C[C@H](CN)CC(=O)O`, the Potency is reported as “inactive”. In the case of `CC(C)c1cccc(C(C)C)c1O`, the Potency is reported as “inactive”. For `CCC1(c2ccc(N)cc2)CCC(=O)NC1=O` (stereo not given), the Potency was “inactive”.

Assay: Quantitative High-Throughput drug screen in 47 multiple myeloma cell lines against the NCATS MIPE library collection: EJM_DSMZ cell viability assay (AID 1918926; further: nearly all actives have a fitted effect of over 30% in size)
Conditions: EJM myeloma cell viability, CellTiter-Glo ATP, 48 h; series mostly up to 45.8 µM
Outline: as §1
For `C[C@](O)(CS(=O)(=O)c1ccc(F)cc1)C(=O)Nc1ccc(C#N)c(C(F)(F)F)c1`, the Potency was 0.372 µM (active). In the case of `COc1cc(OC)c(OC)cc1C=O`, the Potency is reported as “inactive”. In the case of `C[C@]12CC[C@@H]3c4ccc(OC(=O)N(CCCl)CCCl)cc4CC[C@H]3[C@@H]1CC[C@@H]2OP(=O)(O)O`, the Potency is reported as “inactive”. With `CN1C(=O)COc2c(C(=O)NC3CN4CCC3CC4)cc(Cl)cc21` (stereo not given) the Potency was “inactive”. With `O=C(O)CCCc1ccc(N(CCCl)CCCl)cc1` the Potency was “inactive”. In the case of `C[C@]12CC[C@H]3[C@@H](CC[C@@]45O[C@H]4C(O)=C(C#N)C[C@]35C)[C@H]1CC[C@H]2O`, the Potency is reported as “inactive”. With `CC(NC(C)(C)C)C(=O)c1cccc(Cl)c1` (stereo not given) the Potency was “inactive”. With `CC(C)C[C@H](CN)CC(=O)O` the Potency was “inactive”. For `CC(C)c1cccc(C(C)C)c1O`, the Potency was “inactive”. For `CCC1(c2ccc(N)cc2)CCC(=O)NC1=O` (stereo not given), the Potency was “inactive”.

Assay: Quantitative High-Throughput drug screen in 47 multiple myeloma cell lines against the NCATS MIPE library collection: AMO1_DSMZ cell viability assay (AID 1918927; further: nearly all actives have a fitted effect of over 30% in size)
Conditions: AMO1 myeloma cells viability, CellTiter-Glo ATP luminescence, 48 h; series mostly up to 45.8 µM
Outline: as §1
For `CN1C(=O)CCS(=O)(=O)C1c1ccc(Cl)cc1` (stereo not given), the Potency was “inactive”. For `C[C@](O)(CS(=O)(=O)c1ccc(F)cc1)C(=O)Nc1ccc(C#N)c(C(F)(F)F)c1`, the Potency was 0.662 µM (active). With `COc1cc(OC)c(OC)cc1C=O` the Potency was “inactive”. For `C[C@]12CC[C@@H]3c4ccc(OC(=O)N(CCCl)CCCl)cc4CC[C@H]3[C@@H]1CC[C@@H]2OP(=O)(O)O`, the Potency was “inactive”. In the case of `O=C(O)CCCc1ccc(N(CCCl)CCCl)cc1`, the Potency is reported as “inactive”. In the case of `C[C@]12CC[C@H]3[C@@H](CC[C@@]45O[C@H]4C(O)=C(C#N)C[C@]35C)[C@H]1CC[C@H]2O`, the Potency is reported as “inactive”. With `CC(NC(C)(C)C)C(=O)c1cccc(Cl)c1` (stereo not given) the Potency was “inactive”. With `CC(C)C[C@H](CN)CC(=O)O` the Potency was “inactive”. With `CC(C)c1cccc(C(C)C)c1O` the Potency was “inactive”. With `CCC1(c2ccc(N)cc2)CCC(=O)NC1=O` (stereo not given) the Potency was “inactive”.

Assay: Quantitative High-Throughput drug screen in 47 multiple myeloma cell lines against the NCATS MIPE library collection: ARP1_JJKsccF8 cell viability assay (AID 1918928; further: nearly all actives have a fitted effect of over 40% in size)
Conditions: ARP1 myeloma cells viability, CellTiter-Glo ATP, 48 h; series mostly up to 45.8 µM
Outline: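 Cell viability inhibition in this qHTS is measured via ATP content (CellTiter-Glo) after 48 h drug exposure at 37 °C. Wells hold 500 cells; DMSO-treated wells define 100% and medium-only wells 0%.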
In the case of `C[C@](O)(CS(=O)(=O)c1ccc(F)cc1)C(=O)Nc1ccc(C#N)c(C(F)(F)F)c1`, the Potency is reported as 18.7 µM (active). With `COc1cc(OC)c(OC)cc1C=O` the Potency was “inactive”. For `C[C@]12CC[C@@H]3c4ccc(OC(=O)N(CCCl)CCCl)cc4CC[C@H]3[C@@H]1CC[C@@H]2OP(=O)(O)O`, the Potency was “inactive”. For `C[C@]12CC[C@H]3[C@@H](CC[C@@]45O[C@H]4C(O)=C(C#N)C[C@]35C)[C@H]1CC[C@H]2O`, the Potency was “inactive”. For `CC(NC(C)(C)C)C(=O)c1cccc(Cl)c1` (stereo not given), the Potency was 13.2 µM (active). With `CC(C)C[C@H](CN)CC(=O)O` the Potency was “inactive”. With `CC(C)c1cccc(C(C)C)c1O` the Potency was “inactive”. With `CCC1(c2ccc(N)cc2)CCC(=O)NC1=O` (stereo not given) the Potency was “inactive”.

Assay: Quantitative High-Throughput drug screen in 47 multiple myeloma cell lines against the NCATS MIPE library collection: ARD_JJKsccE7 cell viability assay (AID 1918929)
Conditions: ARD myeloma cell line viability, CellTiter-Glo, 48 h; series mostly up to 45.8 µM
Outline: as §1
For `CN1C(=O)CCS(=O)(=O)C1c1ccc(Cl)cc1` (stereo not given), the Potency was “inactive”. In the case of `C[C@](O)(CS(=O)(=O)c1ccc(F)cc1)C(=O)Nc1ccc(C#N)c(C(F)(F)F)c1`, the Potency is reported as 1.05 µM (active). With `O=P1(N(CCCl)CCCl)NCCCO1` (stereo not given) the Potency was “inactive”. With `COc1cc(OC)c(OC)cc1C=O` the Potency was “inactive”. For `C[C@]12CC[C@@H]3c4ccc(OC(=O)N(CCCl)CCCl)cc4CC[C@H]3[C@@H]1CC[C@@H]2OP(=O)(O)O`, the Potency was “inactive”. In the case of `O=C(O)CCCc1ccc(N(CCCl)CCCl)cc1`, the Potency is reported as “inactive”. For `CC(C)C[C@H](CN)CC(=O)O`, the Potency was “inactive”. For `CC(C)c1cccc(C(C)C)c1O`, the Potency was “inactive”. For `CCC1(c2ccc(N)cc2)CCC(=O)NC1=O` (stereo not given), the Potency was “inactive”.

Assay: Quantitative High-Throughput drug screen in 47 multiple myeloma cell lines against the NCATS MIPE library collection: Karpas417_ECACC cell viability assay (AID 1918961)
Conditions: Karpas417 myeloma viability, CellTiter-Glo ATP luminescence, 48 h; series mostly up to 45.8 µM
Outline: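 Inhibition of cell viability is measured here. Each line was plated at 500 cells per well, treated with MIPE 4.0 drugs, kept 48 hours at 37C, then assayed for ATP content by CellTiter-Glo luminescence.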
In the case of `C[C@](O)(CS(=O)(=O)c1ccc(F)cc1)C(=O)Nc1ccc(C#N)c(C(F)(F)F)c1`, the Potency is reported as 0.935 µM (active). For `O=P1(N(CCCl)CCCl)NCCCO1` (stereo not given), the Potency was “inactive”. For `C[C@]12CC[C@H]3[C@@H](CC[C@@]45O[C@H]4C(O)=C(C#N)C[C@]35C)[C@H]1CC[C@H]2O`, the Potency was “inactive”. For `CC(C)C[C@H](CN)CC(=O)O`, the Potency was “inactive”.

Assay: Quantitative High-Throughput drug screen in 47 multiple myeloma cell lines against the NCATS MIPE library collection: KHM11_PLB cell viability assay (AID 1918962); further: nearly all actives have a fitted effect of over 35% in size
Conditions: KHM11 myeloma cell viability, CellTiter-Glo ATP luminescence, 48 h; series mostly up to 45.8 µM
Outline: (§2)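 Approved and investigational drugs from MIPE 4.0 were added by pin tool to 500 cells per well. After 48 hours at 37C, ATP-based CellTiter-Glo luminescence indicated remaining viability.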
In the case of `C[C@](O)(CS(=O)(=O)c1ccc(F)cc1)C(=O)Nc1ccc(C#N)c(C(F)(F)F)c1`, the Potency is reported as 0.833 µM (active). For `O=P1(N(CCCl)CCCl)NCCCO1` (stereo not given), the Potency was “inactive”. With `CN1C(=O)COc2c(C(=O)NC3CN4CCC3CC4)cc(Cl)cc21` (stereo not given) the Potency was “inactive”. For `CC(C)C[C@H](CN)CC(=O)O`, the Potency was “inactive”.

Assay: Quantitative High-Throughput drug screen in 47 multiple myeloma cell lines against the NCATS MIPE library collection: JIM3_ECACC cell viability assay (AID 1918963; further: nearly all actives have a fitted effect of over 35% in size)
Conditions: JIM3 myeloma viability, CellTiter-Glo ATP, 48 h; series mostly up to 45.8 µM
Outline: as §2
In the case of `C[C@]12CCC(=O)C=C1CC[C@@H]1[C@H]3CC[C@](C)(O)[C@@]3(C)CC[C@@H]12`, the Potency is reported as “inactive”. For `CN1C(=O)CCS(=O)(=O)C1c1ccc(Cl)cc1` (stereo not given), the Potency was “inactive”. In the case of `C[C@](O)(CS(=O)(=O)c1ccc(F)cc1)C(=O)Nc1ccc(C#N)c(C(F)(F)F)c1`, the Potency is reported as 2.35 µM (active). In the case of `COc1cc(OC)c(OC)cc1C=O`, the Potency is reported as “inactive”. For `C[C@]12CC[C@@H]3c4ccc(OC(=O)N(CCCl)CCCl)cc4CC[C@H]3[C@@H]1CC[C@@H]2OP(=O)(O)O`, the Potency was “inactive”. In the case of `CN1C(=O)COc2c(C(=O)NC3CN4CCC3CC4)cc(Cl)cc21` (stereo not given), the Potency is reported as “inactive”. With `O=C(O)CCCc1ccc(N(CCCl)CCCl)cc1` the Potency was “inactive”. For `C[C@]12CC[C@H]3[C@@H](CC[C@@]45O[C@H]4C(O)=C(C#N)C[C@]35C)[C@H]1CC[C@H]2O`, the Potency was “inactive”. With `CC(NC(C)(C)C)C(=O)c1cccc(Cl)c1` (stereo not given) the Potency was “inactive”. For `CC(C)C[C@H](CN)CC(=O)O`, the Potency was “inactive”. For `CC(C)c1cccc(C(C)C)c1O`, the Potency was “inactive”. For `CCC1(c2ccc(N)cc2)CCC(=O)NC1=O` (stereo not given), the Potency was “inactive”.
